# The source made the active and inactive calls. Unless noted, no rule for the calls is given here.
# What was measured:
# [1] = anti-His antibody binders, primary screen, artefact control for SMM control protein annotation, biochemical, small-molecule microarray, 635 nm fluorescence (AID 1128); settings: anti-His Alexa647 antibody binding, higher = more signal;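 also: score merges feature fluorescence with signal-to-noise for each printed compound spot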
# [2] = test system: Human papillomavirus type 1a E7 protein (residues 1-88); assay: HPV1a E7 small-molecule binders, primary screen, biochemical, small-molecule microarray, residues 1-88, 635 nm (AID 1129); settings: small-molecule microarray binding, fluorescence 635 nm; higher = more signal
# [3] = target: Focal adhesion kinase 1 (Homo sapiens) (UniProt Q05397); assay: small-molecule microarray binders of FAK, primary screen, biochemical, 635/667 nm fluorescence, BSA, DTT (AID 1130); settings: PTK2 binding, 635 nm fluorescence, higher = more signal;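 also: composite of spot emission at 667 nm and signal to noise over triplicate slides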
# [4] = test system: Fibrinogen (Alexa647-labelled); assay: fibrinogen binders on compound microarrays, profiling panel, artefact control for SMM control-protein annotation, biochemical, small-molecule microarray, 635/667 nm fluorescence (AID 1131); settings: fibrinogen-A647 binding fluorescence, higher = more signal;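 also: z-score merges 667 nm fluorescence with per-spot signal-to-noise over triplicate slides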
# [5] = target: Follistatin (Homo sapiens) (UniProt P19883); assay: follistatin binders on small-molecule microarrays, primary screen, biochemical, small-molecule microarray, 635/667 nm fluorescence (AID 1132); settings: FST binding, 635 nm fluorescence, higher = more signal
# [6] = target: Fibroblast growth factor 2 (Homo sapiens) (UniProt P09038); assay: FGF2 binders on small-molecule microarrays, primary screen, biochemical, small-molecule microarray, 635/667 nm fluorescence (AID 1133); settings: small-molecule microarray binding, FGF2, fluorescence 635/667; higher = more signal
# [7] = mitochondrial membrane potential change in A549 cells, profiling panel, cell-based, JC-1 fluorescence, basal, 24 h, 100 nL (AID 1138); settings: higher = more signal;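 also: A549 lung adenocarcinoma cells under basal conditions with no added stimulus; test concentration not given here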
# [8] = test system: Lefty1; assay: Lefty1 binders on small-molecule microarrays, primary screen, biochemical, small-molecule microarray, 635/667 nm fluorescence (AID 1139); settings: small-molecule microarray binding, fluorescence 635/667; higher = more signal
# [9] = test system: wheat germ agglutinin (Triticum aestivum), Alexa647-labelled; assay: wheat germ agglutinin binders on compound microarrays, profiling panel, artefact control for SMM control-protein annotation, biochemical, small-molecule microarray, 635/667 nm fluorescence (AID 1140); settings: WGA-A647 binding, 635 nm fluorescence, higher = more signal;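 also: score merges 667 nm feature emission with signal to noise over triplicate slides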
# [10] = target: Luciferin 4-monooxygenase (Photinus pyralis) (UniProt P08659); assay: firefly luciferase enzyme inhibitors, primary screen, biochemical, luminescence, purified enzyme, 2006 set (AID 1141); settings: SteadyGlo luminescence, 30 min, higher = more signal, called active from +8 up or from −8 down;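 also: cell-free assay with purified firefly luciferase at 100 ng per well in PBS; test concentration not given here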
# [11] = test system: Wnt5a (protein binding on small-molecule microarray); assay: Wnt5a binders on small-molecule microarray, primary screen, biophysical, 635/667 nm fluorescence (AID 1142); settings: 635 nm fluorescence, higher = more signal;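 also: fluorescence read at 667 nm with signal to noise per printed feature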
# [12] = cell viability in Huh7 cells, primary screen, cytotoxicity control for HCV replication inhibitor project, CellTiter-Glo luminescence, basal, 48 h (AID 1143); settings: Huh7 HCV replicon, higher = more signal, called active from +8 up or from −8 down;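 also: Huh7 hepatoma cells carrying a hepatitis C replication reporter with no stimulus; test concentration not given here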
# [13] = P. aeruginosa biofilm formation inhibitors, primary screen, PAO1 strain, BacTiter-Glo luminescence, LB-PBS (AID 1144); settings: 12 h, higher = more signal
# [14] = CREB reporter modulators without forskolin, primary screen, cell-based, PC12, CRE-LacZ reporter, unstimulated (AID 1145); settings: no forskolin, luminescence, 4.5 h, higher = more signal, called active from +8 up or from −8 down
# [15] = CREB reporter modulators under forskolin, primary screen, cell-based, PC12, CRE-LacZ reporter, forskolin-stimulated (AID 1146); settings: luminescence, 4.5 h, higher = more signal, called active from +8 up or from −8 down;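 also: PC12 cells with 6xCRE LacZ reporter stimulated by forskolin 10 µM; beta-galactosidase reporter signal reflecting CREB driven transcription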
# [16] = target: Streptavidin (Streptomyces avidinii) (UniProt P22629); assay: streptavidin binders on small-molecule microarray, primary screen, artefact control for SMM compound annotation, biophysical, 635/667 nm fluorescence (AID 1147); settings: streptavidin binding, higher = more signal;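 also: signal reflects streptavidin binding to arrayed compounds as a control protein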
# [17] = small-molecule binders of probe aInhba, primary screen, biochemical, small-molecule microarray, 635/667 nm fluorescence (AID 1148); settings: higher = more signal;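 also: score merges 667nm spot fluorescence with signal-to-noise for antibody binding to printed compounds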
# [18] = target: Torsin-1A (Homo sapiens) (UniProt O14656); assay: torsin A binders from cell lysate, primary screen, small-molecule microarray, wild-type, 635/667 nm (AID 1149); settings: COS7 hTOR1A-WT lysate, 635 nm fluorescence, higher = more signal
# [19] = target: Torsin-1A (Homo sapiens) (UniProt O14656); assay: small-molecule binders of mutant TOR1A in lysate, primary screen, cell lysate, small-molecule microarray, COS7 lysate, 635/667 nm fluorescence (AID 1150); settings: COS7 hTOR1A mutant lysate, 635 nm fluorescence, higher = more signal;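 also: score pools 667 nm emission and signal to noise measuring lysate protein binding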
# [20] = test system: Sonic hedgehog protein (Shh); assay: small-molecule binders of Shh protein, primary screen, biochemical, small-molecule microarray, 635/667 nm fluorescence (AID 1151); settings: small-molecule microarray binding, 635 nm fluorescence; higher = more signal;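 also: Shh protein binding to compounds spotted on small-molecule microarray slides; score combines spot fluorescence intensity with signal-to-noise across triplicate slides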
# Streptavidin (Streptomyces avidinii), sequence (P22629 whole entry, looked up): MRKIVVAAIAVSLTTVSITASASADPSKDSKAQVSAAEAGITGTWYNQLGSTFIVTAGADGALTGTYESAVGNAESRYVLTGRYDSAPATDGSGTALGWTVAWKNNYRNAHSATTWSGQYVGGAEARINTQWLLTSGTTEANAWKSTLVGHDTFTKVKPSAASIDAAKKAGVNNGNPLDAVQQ
# Follistatin (Homo sapiens), sequence (P19883 whole entry, looked up): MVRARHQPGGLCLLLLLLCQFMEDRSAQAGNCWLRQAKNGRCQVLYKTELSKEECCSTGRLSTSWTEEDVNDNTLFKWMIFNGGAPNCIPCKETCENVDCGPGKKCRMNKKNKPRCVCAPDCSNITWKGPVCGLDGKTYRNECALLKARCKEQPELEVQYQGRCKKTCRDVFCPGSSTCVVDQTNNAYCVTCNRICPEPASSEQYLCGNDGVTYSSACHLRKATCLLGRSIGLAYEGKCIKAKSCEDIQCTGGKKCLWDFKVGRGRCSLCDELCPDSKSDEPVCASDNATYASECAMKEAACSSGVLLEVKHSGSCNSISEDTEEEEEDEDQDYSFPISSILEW
# Torsin-1A (Homo sapiens), sequence (O14656 whole entry, looked up): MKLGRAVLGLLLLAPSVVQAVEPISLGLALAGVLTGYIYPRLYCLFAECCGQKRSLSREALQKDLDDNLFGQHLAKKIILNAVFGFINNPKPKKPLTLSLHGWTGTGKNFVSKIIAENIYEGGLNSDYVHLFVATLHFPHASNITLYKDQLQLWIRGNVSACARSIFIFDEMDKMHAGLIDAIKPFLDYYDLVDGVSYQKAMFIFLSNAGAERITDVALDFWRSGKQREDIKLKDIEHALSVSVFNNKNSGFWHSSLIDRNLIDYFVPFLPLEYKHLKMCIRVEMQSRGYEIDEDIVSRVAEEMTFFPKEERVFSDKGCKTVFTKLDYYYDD
# Fibroblast growth factor 2 (Homo sapiens), sequence (P09038 whole entry, looked up): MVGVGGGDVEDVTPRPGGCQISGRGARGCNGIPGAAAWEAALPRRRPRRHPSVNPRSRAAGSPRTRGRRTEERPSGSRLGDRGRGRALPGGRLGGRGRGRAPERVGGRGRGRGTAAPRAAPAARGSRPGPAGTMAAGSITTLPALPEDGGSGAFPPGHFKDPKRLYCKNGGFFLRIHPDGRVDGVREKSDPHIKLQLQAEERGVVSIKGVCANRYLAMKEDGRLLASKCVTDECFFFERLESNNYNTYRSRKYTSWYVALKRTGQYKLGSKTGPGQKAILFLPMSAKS
# Luciferin 4-monooxygenase (Photinus pyralis), sequence (P08659 whole entry, looked up): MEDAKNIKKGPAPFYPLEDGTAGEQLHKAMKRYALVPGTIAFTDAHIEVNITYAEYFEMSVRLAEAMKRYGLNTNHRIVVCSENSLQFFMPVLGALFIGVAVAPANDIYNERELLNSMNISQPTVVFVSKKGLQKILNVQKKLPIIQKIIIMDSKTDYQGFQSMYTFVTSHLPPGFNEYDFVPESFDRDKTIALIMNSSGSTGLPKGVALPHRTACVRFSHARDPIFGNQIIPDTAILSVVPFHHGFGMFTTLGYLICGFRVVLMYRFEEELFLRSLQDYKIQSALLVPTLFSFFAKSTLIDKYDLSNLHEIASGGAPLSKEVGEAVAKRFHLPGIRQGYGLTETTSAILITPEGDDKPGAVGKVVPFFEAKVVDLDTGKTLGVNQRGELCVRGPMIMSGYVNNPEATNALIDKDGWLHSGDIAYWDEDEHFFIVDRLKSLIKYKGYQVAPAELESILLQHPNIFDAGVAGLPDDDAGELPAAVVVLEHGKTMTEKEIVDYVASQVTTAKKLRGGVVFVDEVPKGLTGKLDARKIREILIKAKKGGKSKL
# Focal adhesion kinase 1 (Homo sapiens), sequence (Q05397 whole entry, looked up): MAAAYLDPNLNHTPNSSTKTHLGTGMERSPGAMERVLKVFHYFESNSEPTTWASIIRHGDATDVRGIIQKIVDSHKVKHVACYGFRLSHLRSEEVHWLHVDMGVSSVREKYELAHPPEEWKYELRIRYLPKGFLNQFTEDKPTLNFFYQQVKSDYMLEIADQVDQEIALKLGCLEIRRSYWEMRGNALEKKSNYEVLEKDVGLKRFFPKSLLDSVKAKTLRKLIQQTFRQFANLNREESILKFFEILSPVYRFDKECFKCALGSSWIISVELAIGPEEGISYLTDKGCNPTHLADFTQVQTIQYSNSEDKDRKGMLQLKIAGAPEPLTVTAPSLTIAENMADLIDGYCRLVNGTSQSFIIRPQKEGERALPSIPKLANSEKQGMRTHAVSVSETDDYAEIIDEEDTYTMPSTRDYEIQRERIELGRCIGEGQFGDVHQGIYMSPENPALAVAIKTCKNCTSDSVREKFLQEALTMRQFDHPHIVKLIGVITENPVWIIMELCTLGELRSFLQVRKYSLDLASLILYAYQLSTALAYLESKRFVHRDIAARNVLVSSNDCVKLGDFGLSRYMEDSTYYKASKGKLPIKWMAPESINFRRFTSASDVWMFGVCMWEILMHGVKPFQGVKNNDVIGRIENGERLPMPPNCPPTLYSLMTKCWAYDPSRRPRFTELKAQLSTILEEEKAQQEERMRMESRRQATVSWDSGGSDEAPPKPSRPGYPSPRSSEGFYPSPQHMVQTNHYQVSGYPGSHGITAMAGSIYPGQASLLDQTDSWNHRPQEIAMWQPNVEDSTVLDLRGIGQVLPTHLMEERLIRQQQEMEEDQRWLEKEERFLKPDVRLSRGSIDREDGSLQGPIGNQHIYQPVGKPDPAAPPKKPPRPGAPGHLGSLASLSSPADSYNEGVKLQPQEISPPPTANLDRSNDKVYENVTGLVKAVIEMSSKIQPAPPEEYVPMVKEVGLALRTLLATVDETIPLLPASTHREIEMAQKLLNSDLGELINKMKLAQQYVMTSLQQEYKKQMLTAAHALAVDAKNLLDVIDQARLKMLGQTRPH
SMILES,composite z-score [1],composite z-score [2],composite z-score [3],composite z-score [4],composite z-score [5],composite z-score [6],z-score [7],composite z-score [8],composite z-score [9],z-score [10],composite z-score [11],z-score [12],z-score [13],z-score [14],z-score [15],composite z-score [16],composite z-score [17],composite z-score [18],composite z-score [19],composite z-score [20]
CC1=C([C@H](O)CCc2ccccc2)[C@H](CO)[C@@H]2C(=O)N(Cc3ccccc3)C(=O)[C@@H]2C1,0.635,0.0269,0.194,0.962,0.738,0.113,0.901,0.388,0.313,0.215 (inactive),0.079,-0.932 (inactive),-1.43 (inactive),0.851 (inactive),-0.425 (inactive),0.925,-0.0451,-0.0669,0.279,0.256
NC(=O)NCC#Cc1ccc2c(c1)[C@]1(C(=O)N2)[C@H](C(N)=O)[C@H]2C(=O)O[C@H](c3ccccc3)[C@H](c3ccccc3)N2[C@@H]1c1ccccc1OCCO,-0.22,1.01,-0.0788,0.543,1.23,0.66,-0.525,0.472,0.174,0.171 (inactive),0.0902,0.463 (inactive),-0.258 (inactive),0.918 (inactive),-0.447 (inactive),0.28,0.0091,0.247,0.396,1.18
COC(=O)Cn1c(C(=O)N2CCCC2)cc2c1C[C@H]1CN(C(=O)c3ccccc3)[C@@](Cc3ccccc3)(C(=O)OC)[C@@H]21,1.64,0.684,0.714,1.01,0.0488,-0.684,0.367,0.142,1.43,0.659 (inactive),-0.0963,-0.259 (inactive),-0.195 (inactive),-0.572 (inactive),-0.402 (inactive),0.344,0.158,-0.531,-0.0683,-1.04
CCCC[C@@H]1C[C@H]1[C@@H](NC(=O)c1ccccc1)c1ccccc1C(F)(F)F,0.412,1.22,0.826,1.03,0.243,-0.113,0.294,-0.826,1.17,1.31 (inactive),0.175,0.0018 (inactive),-0.0632 (inactive),1.73 (inactive),1.17 (inactive),1.84,0.319,-0.113,0.322,-0.654
COc1cc2c(cc1OC)CN(C(=O)[C@H]1[C@@H]3C(=O)O[C@@H](c4ccccc4)[C@@H](c4ccccc4)N3[C@@H](c3ccccc3OCCO)[C@]13C(=O)Nc1ccc(C#CC4(O)CCCCCC4)cc13)CC2,2.85,1.21,-0.0047,0.922,1.37,1.27,-0.627,0.971,1.08,-1.02 (inactive),1.01,-3.68 (inactive),-1.5 (inactive),-0.231 (inactive),1.57 (inactive),0.899,0.0119,0.808,1.12,1.33
C#CCNC(/C=C/c1ccccc1)CO (stereo not given),0.638,0.355,-0.0492,0.269,0.362,0.106,-1.07,0.394,-0.0687,0.835 (inactive),-0.0285,0.171 (inactive),-0.558 (inactive),-0.237 (inactive),1.39 (inactive),-0.114,-0.0846,0.304,0.443,0.448
CC(C)NC(=O)[C@@]1(Cc2ccccc2I)c2ccccc2C(=O)N(C2CCCCC2)[C@H]1c1ccc(CO)cc1,2.52,1.24,0.628,0.991,1.17,0.148,-0.105,0.227,0.916,0.95 (inactive),0.345,-3.83 (inactive),-1.09 (inactive),0.531 (inactive),0.24 (inactive),0.999,0.122,0.457,0.559,0.28
C=C(COC)C(=O)CC[C@H](OC(=O)c1ccccc1-c1ccccc1C(=O)O)c1cccc(OCCO)c1,2.49,1.27,0.403,-0.46,1.56,2.11,-1.02,1.65,-0.496,-4.13 (inactive),2.01,-8.1 (active),-0.805 (inactive),0.102 (inactive),0.683 (inactive),-1.8,-0.0332,2.33,2.6,2.34
CCCC=C(CCC)[C@@H](NS(=O)(=O)c1ccc(C(F)(F)F)cc1)c1ccc(-c2ccccc2)cc1,0.826,1.23,0.998,0.694,1.26,-0.0729,1.89,0.565,1.2,2.63 (inactive),0.281,-2.08 (inactive),0.524 (inactive),-0.372 (inactive),0.486 (inactive),0.991,0.0445,0.059,0.664,0.618
O=C1O[C@H](c2ccccc2)[C@H](c2ccccc2)N2[C@H]1[C@@H](C(=O)Nc1nc3ccccc3s1)[C@]1(C(=O)Nc3ccc(C#CC4(O)CCCCCC4)cc31)[C@H]2c1ccc(O)cc1,1.71,1.2,0.164,1,1.29,1.31,-2.35,0.666,0.856,-1.27 (inactive),0.328,-0.859 (inactive),-0.781 (inactive),0.802 (inactive),0.3 (inactive),1.34,0.293,0.417,0.164,1.82

# Reference: PubChem BioAssay
